Assay results as given in PubChem BioAssay (NCATS).
Values joined by “and” are separate entries in the source; they are usually repeats but may differ in a detail not shown here. Identical values can stand only once. Records with an inconclusive call do not appear. Active and inactive are the calls of the source. Unless noted, calls come from the whole dose curve; as a rule, active = well fitted curve in either direction with a large enough effect (not every such curve was filed as active); inconclusive = small, poorly fitted or top-dose-only effect, or another doubt; inactive = flat fitted curve, though single readings scatter.

What was measured:
[1] = Cell Viability - BJ (AID 421; calls by dose curve;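 note: potency is the fitted concentration of half-maximal effect; cells exposed to compound for 40 hours at 37 °C before readout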); conditions: BJ fibroblast viability, qHTS
Method in brief: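 Quantitative HTS: ATP depletion in BJ cells after 40 hr compound exposure in complete culture medium, detected with CellTiter-Glo; AC50 from standard Hill fits.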

[2] = Cell Viability - Jurkat (AID 426;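 active = dose-dependent loss of cell ATP signal giving a full or clear fitted curve, ranked by lower potency value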;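 note: potency is the fitted concentration of half-maximal effect; cells exposed to compound for 40 hours at 37 °C before ATP read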); conditions: qHTS
Method in brief: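 Cytotoxicity was scored as loss of cellular ATP, measured by luciferase-based luminescence, in Jurkat clone E6-1 cells after 40 h compound treatment; tamoxifen and doxorubicin served as positive controls.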

[3] = Cell Viability - Hek293 (AID 427;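 active = compounds whose dose-response curve shows a full or clear partial loss of cell viability, called from curve shape rather than a numeric limit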;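 note: potency is the fitted concentration of half-maximal effect; cells exposed to compound for 40 hours at 37 °C before reading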); conditions: qHTS
Method in brief: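 AC50 values derive from Hill-modelled concentration-response of ATP-based luminescence, normalized between DMSO-only and 100 uM tamoxifen controls. Cells were exposed in complete culture medium for 40 hr at 37 °C before detection.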

[4] = Cell Viability - HepG2 (AID 433; calls by dose curve;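 note: potency is the fitted concentration of half-maximal effect; potency for ATP loss meaning cytotoxicity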); conditions: qHTS
Method in brief: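 Read-out is luciferase-based quantitation of cellular ATP as a measure of viable HepG2 cells after 40 h treatment at 37 °C. Signal decrease is scaled between DMSO-only and 100 uM tamoxifen controls, with AC50 fitted by the Hill equation.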

[5] = Cell Viability - MRC5 (AID 434; calls by dose curve;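 note: potency is the fitted concentration of half-maximal effect; cells exposed to compound for 40 hours at 37 °C; potency reflects cytotoxicity seen as loss of intracellular ATP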); conditions: MRC5 lung fibroblast viability, qHTS
Method in brief: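 Decrease in intracellular ATP, quantified by luciferase light output, reflects compound toxicity toward MRC5 cells exposed for 40 hr in complete culture medium. Concentration-response curves, scaled between DMSO and 100 uM tamoxifen, gave AC50 values.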

[6] = Cell Viability - SK-N-SH (AID 435; calls by dose curve;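 note: potency is the fitted concentration of half-maximal effect; compound exposure lasted 40 h at 37 °C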); conditions: SK-N-SH neuroblastoma cell viability qHTS
Method in brief: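 Luminescent ATP signal served as the viability read-out after 40 hours of compound treatment of human neuroblastoma SK-N-SH cells. Concentration-response data, scaled between DMSO and 100 uM tamoxifen, gave AC50 values by standard Hill modeling.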

[7] = target: Mitogen-activated protein kinase 10 (Mus musculus) (UniProt Q61831); experiment: JNK3 AlphaScreen Assay (AID 530); conditions: JNK3 lysate, c-Jun phosphorylation; series mostly up to 57.1 µM;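 note: kinase came from lysate of stimulated human HepG2 cells; signal reports phosphorylation of biotinylated GST-cJun 1-79 at Ser73 with 10 µM ATP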
Method in brief: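 Biotinylated GST-cJun(1-79) served as substrate for JNK3 in HepG2 lysates stimulated with IL-1beta and TNF-alpha. ATP was 10 uM final, pH 7.6. Ser73 phosphorylation was quantified by AlphaScreen (680 nm excitation).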

[8] = Cell Viability - N2a (AID 540; active = well fitted curve in the direction sought with a large enough effect; an effect the other way counts as inactive or inconclusive;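 note: cells exposed to compound for 40 h at 37 °C; nearly all actives have a fitted effect of over 45% in size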); conditions: N2a mouse neuroblastoma cell viability; series mostly up to 92.2 µM
Method in brief: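 In this qHTS cytotoxicity screen, ATP-dependent luciferase luminescence reports viable N2a cells after a 40 hr compound exposure in complete culture medium. Potencies are AC50 values from standard Hill equation fits.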

[9] = Cell Viability - NIH 3T3 (AID 541; active = well fitted curve in the direction sought with a large enough effect; an effect the other way counts as inactive or inconclusive; note: nearly all actives have a fitted effect of over 25% in size); conditions: NIH 3T3 cell viability, qHTS; series mostly up to 92.2 µM
Method in brief: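 In this cytotoxicity screen, acute toxicity is scored as an ATP drop measured by CellTiter-Glo in NIH 3T3 fibroblasts following a 40 hr, 37 °C incubation with compound.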

[10] = Cell Viability - HUV-EC-C (AID 542; active = well fitted curve in the direction sought with a large enough effect; an effect the other way counts as inactive or inconclusive; note: nearly all actives have a fitted effect of over 35% in size); conditions: HUV-EC-C endothelial cell viability, qHTS; series mostly up to 92.2 µM
Method in brief: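 Concentration-dependent ATP loss in HUV-EC-C cells is the measure. Exposure lasts 40 hr at 37 °C; luminescence follows CellTiter-Glo addition, and Hill fits give AC50.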

[11] = Cell Viability - H-4-II-E (AID 543; active = well fitted curve in the direction sought with a large enough effect; an effect the other way counts as inactive or inconclusive; note: nearly all actives have a fitted effect of over 35% in size); conditions: H-4-II-E rat hepatoma viability; series mostly up to 92.2 µM
Method in brief: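 AC50 from Hill-modelled qHTS concentration-response curves. H-4-II-E rat hepatoma cells in complete medium, 40 hr exposure at 37 °C, viability by CellTiter-Glo ATP luminescence.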

[12] = Cell Viability - SH-SY5Y (AID 544; active = well fitted curve in the direction sought with a large enough effect; an effect the other way counts as inactive or inconclusive; note: nearly all actives have a fitted effect of over 55% in size); conditions: SH-SY5Y neuroblastoma cell viability; series mostly up to 92.2 µM
Method in brief: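 Quantitative HTS in SH-SY5Y neuroblastoma cells, 40 hr treatment at 37 °C, ATP content by luciferase luminescence; AC50 from Hill fits.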

[13] = Cell Viability - Renal Proximal Tubule (AID 545; active = well fitted curve in the direction sought with a large enough effect; an effect the other way counts as inactive or inconclusive; note: nearly all actives have a fitted effect of over 40% in size); conditions: renal proximal tubule cells viability, primary cells of rat origin; series mostly up to 91.7 µM
Method in brief: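 Luminescent ATP signal (CellTiter-Glo) served as the viability read-out after 40 hr compound exposure of freshly isolated rat proximal tubule cells at 37 °C. Concentration-dependent ATP loss was fitted with the Hill equation to give AC50.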

[14] = Cell Viability - Mesenchymal (AID 546; active = well fitted curve in the direction sought with a large enough effect; an effect the other way counts as inactive or inconclusive;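 note: cells exposed to compound for 40 hours before reading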); conditions: mesenchymal cells viability, qHTS; series mostly up to 91.7 µM
Method in brief: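 In this qHTS cytotoxicity format, glomerulus-derived human mesenchymal kidney cells received compound for 40 hr, then luciferase-based ATP quantitation. Concentration-response data were fitted with the Hill equation.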

[15] = AP1 Signaling Pathway (AID 357); conditions: ME-180 AP-1-bla reporter, EGF-induced, beta-lactamase ratio, 5 h; series mostly up to 38 µM;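 note: ME-180 reporter cells stimulated with EGF at its EC50 level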
Method in brief: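 In this screen, ME-180 cells in Opti-MEM with 0.5% dialyzed FBS received EC50 EGF and compound titrations for 5 h. AP-1 reporter beta-lactamase was detected via CCF4 ratio, giving AC50 for positive and negative modulators.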

[16] = target: Cytochrome P450 1A2 (Homo sapiens) (UniProt P05177); experiment: p450-cyp1a2 (AID 410; calls by dose curve); conditions: recombinant CYP1A2, luciferin-ME demethylation, luminescence; series mostly up to 57 µM
Cytochrome P450 1A2 (Homo sapiens), sequence (P05177 whole entry, looked up): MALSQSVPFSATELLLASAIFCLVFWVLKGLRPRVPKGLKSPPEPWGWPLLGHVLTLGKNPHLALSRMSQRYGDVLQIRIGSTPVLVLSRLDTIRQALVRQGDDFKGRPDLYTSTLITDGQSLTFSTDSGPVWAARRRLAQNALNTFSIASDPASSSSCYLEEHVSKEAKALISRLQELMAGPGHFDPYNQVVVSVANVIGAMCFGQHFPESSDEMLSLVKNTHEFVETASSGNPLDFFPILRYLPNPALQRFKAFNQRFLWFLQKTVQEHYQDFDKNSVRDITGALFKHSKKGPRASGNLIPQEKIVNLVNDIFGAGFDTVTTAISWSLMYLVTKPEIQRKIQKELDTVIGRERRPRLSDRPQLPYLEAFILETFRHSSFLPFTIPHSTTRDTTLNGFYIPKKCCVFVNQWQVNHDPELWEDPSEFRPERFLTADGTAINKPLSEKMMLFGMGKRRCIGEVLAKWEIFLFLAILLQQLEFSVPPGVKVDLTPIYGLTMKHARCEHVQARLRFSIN
Method in brief: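 Read-out is luminescence from luciferin produced by CYP1A2 demethylation of Luciferin-ME (100uM, at Km). Detection reagent stopped the 60 min NADPH-dependent reaction; signals were normalized to 57 uM furafylline.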

[17] = NFAT Signaling Pathway (AID 444); conditions: Jurkat NFAT-bla M1, carbachol, beta-lactamase ratio, 5 h; series mostly up to 17.2 µM;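 note: carbachol stimulus at about its EC50 of 1 µM final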
Method in brief: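 Jurkat cells carrying an NFAT-driven β-lactamase reporter and co-transfected muscarinic M1 receptor were treated with compound plus carbachol (1 uM final, an EC50 level) for 5 h at 37 °C. CCF4 loading followed for 1 h at RT; 460/530 nm ratio gave %activity.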

[18] = Stat Signaling Pathway (AID 446); conditions: ME-180 (cervical carcinoma) SIE beta-lactamase reporter, IL-6 stimulated, 5 h; series mostly up to 17.2 µM;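 note: ME-180 cervical cancer cells given 40 pM IL-6 alongside compound; SIE-controlled beta-lactamase reporter measured as 460/530 nm FRET emission ratio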
Method in brief: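 Overnight-plated ME-180 cells bearing a STAT Inducible Element beta-lactamase reporter; 5 h co-exposure to compound and 40 pM IL-6; values normalized to 300 pM IL-6 and 125 nM JAK inhibitor controls.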

[19] = target: Glucocorticoid receptor (Homo sapiens) (UniProt P04150); experiment: GR-GFP Redistribution (AID 450;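 active = compounds whose dose series gives a full or clear partial fitted curve of increased nuclear translocation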; note: potency is the fitted concentration of half-maximal effect); conditions: U2OS GR-GFP nuclear translocation, laser cytometry, 2 h
Glucocorticoid receptor (Homo sapiens), sequence (P04150 whole entry, looked up, the tested form may be a part): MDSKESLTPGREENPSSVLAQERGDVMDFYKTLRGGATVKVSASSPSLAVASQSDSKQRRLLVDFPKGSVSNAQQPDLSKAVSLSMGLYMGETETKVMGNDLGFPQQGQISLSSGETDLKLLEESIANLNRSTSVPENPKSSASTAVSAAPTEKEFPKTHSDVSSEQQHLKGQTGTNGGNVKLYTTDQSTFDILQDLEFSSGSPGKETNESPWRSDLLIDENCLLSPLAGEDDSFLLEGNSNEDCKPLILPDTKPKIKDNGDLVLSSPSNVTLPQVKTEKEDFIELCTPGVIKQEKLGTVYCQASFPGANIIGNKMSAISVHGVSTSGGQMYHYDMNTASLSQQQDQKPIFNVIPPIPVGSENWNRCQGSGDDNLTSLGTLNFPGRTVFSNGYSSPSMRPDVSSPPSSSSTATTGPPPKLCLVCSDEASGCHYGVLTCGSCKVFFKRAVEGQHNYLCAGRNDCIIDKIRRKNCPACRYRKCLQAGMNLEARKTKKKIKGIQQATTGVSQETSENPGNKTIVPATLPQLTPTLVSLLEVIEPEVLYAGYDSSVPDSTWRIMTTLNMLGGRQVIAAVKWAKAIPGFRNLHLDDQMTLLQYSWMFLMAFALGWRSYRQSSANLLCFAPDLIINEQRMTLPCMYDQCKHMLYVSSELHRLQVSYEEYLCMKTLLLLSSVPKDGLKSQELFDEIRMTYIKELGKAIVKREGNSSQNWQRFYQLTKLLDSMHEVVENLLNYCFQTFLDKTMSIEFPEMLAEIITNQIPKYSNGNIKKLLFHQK

[20] = target: Glucocorticoid receptor (Homo sapiens) (UniProt P04150); experiment: GR-EFC Redistribution (AID 451; calls by dose curve; note: potency is the fitted concentration of half-maximal effect); conditions: CHO-K1 GR-EFC translocation, beta-gal luminescence, 2 h
Method in brief: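 CHO-K1 cells stably expressing nuclear-localized β-gal enzyme acceptor and GR fused C-terminally to the enzyme donor fragment; ligand-driven nuclear translocation restores β-gal by complementation. Compounds titrated up to 46 uM final, 2 h at 37 °C; luminescence read.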

Measured: Potency

C=C1C[C@]23C[C@@]1(O)CC[C@H]2[C@@]12C=C[C@H](O)[C@@](C)(C(=O)O1)[C@H]2[C@@H]3C(=O)O
inactive: [1] > 92 µM | [2] > 92 µM | [3] > 92 µM | [4] > 92 µM | [5] > 92 µM | [6] > 92 µM | [7] | [8] | [9] | [10] | [11] | [12] | [13] | [14]

C[C@]1(C2CCCC2)Cc2cc(OCC(=O)O)c(Cl)c(Cl)c2C1=O
inactive: [15] | [16] | [17] | [18] | [19] > 46 µM | [20] > 46 µM | [7]

COc1ccc(CCC(=O)c2c(O)cc(O[C@@H]3O[C@H](CO)[C@@H](O)[C@H](O)[C@H]3O[C@@H]3O[C@@H](C)[C@H](O)[C@@H](O)[C@H]3O)cc2O)cc1O
inactive: [1] > 92 µM | [2] > 92 µM | [3] > 92 µM | [4] > 92 µM | [5] > 92 µM | [6] > 92 µM | [7] | [8] | [9] | [10] | [11] | [12] | [13] | [14]

CC(C)C[C@H](NC(=O)[C@@H]1O[C@H]1C(=O)O)C(=O)NCCCCN=C(N)N
inactive: [15] | [16] | [17] | [18] | [19] > 46 µM and > 20.6 µM | [20] > 46 µM | [7]

CCN1CCN(C(=O)N[C@@H](C(=O)N[C@@H]2C(=O)N3[C@@H]2SC(C)(C)[C@@H]3C(=O)O)c2ccccc2)C(=O)C1=O
inactive: [17] | [18]

CCc1cccc2c3c([nH]c12)[C@@](CC)(CC(=O)O)OCC3
inactive: [15] | [16] | [17] | [18] | [7]
